Assay results from PubChem BioAssay (EPA / NIEHS).
The source made the active and inactive calls. Rule for the calls: active = hit-call score of the fitted dose curve at least 0.9, where 1 is the maximum; inactive = score below 0.9.

Assays:
Details in all cases: mRNA level, 48 h; actives raise or lower the signal
[1] = read-out: Glutathione S-Transferase (GSTA2), GSTA2 (gene 2939); assay: LTEA_HepaRG_GSTA2: Life Technologies and Expression Analysis (LTEA) Assay for Glutathione S-Transferase (GSTA2) using HepaRG (AID 2283497)
Method in brief: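 qRT-PCR readout of GSTA2 transcript, normalized to three housekeeping genes, fitted bidirectionally against 0.5% DMSO baseline. Differentiated HepaRG cells received compound for 48 h at 8 concentrations (top 100 uM, half-log steps).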

[2] = read-out: Glutamate-cysteine ligase catalytic (GCLC), GCLC (gene 2729); assay: LTEA_HepaRG_GCLC: Life Technologies and Expression Analysis (LTEA) Assay for Glutamate-cysteine ligase catalytic (GCLC) using HepaRG (AID 2283498)
Method in brief: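 HepaRG, 48 h exposure, 8-pt half-log series from 100 uM, 0.5% DMSO vehicle; TaqMan qRT-PCR for GCLC mRNA, housekeeping-normalized; bidirectional curve fit vs DMSO baseline.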

[3] = read-out: growth arrest and DNA damage 45 (GADD45G), GADD45G (gene 10912); assay: LTEA_HepaRG_GADD45G: Life Technologies and Expression Analysis (LTEA) Assay for growth arrest and DNA damage 45 (GADD45G) using HepaRG (AID 2283499)
Method in brief: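 HepaRG, 48 h exposure, top 100 uM, half-log 8-point series, 0.5% DMSO vehicle, duplicates. Readout: GADD45G transcript by qRT-PCR (Fluidigm array), housekeeping-normalised (ACTB/GAPDH/POLR2A). Bidirectional curve fit vs DMSO baseline.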

[4] = read-out: Glutamate-cysteine ligase regulatory (GCLM), GCLM (gene 2730); assay: LTEA_HepaRG_GCLM: Life Technologies and Expression Analysis (LTEA) Assay for Glutamate-cysteine ligase regulatory (GCLM) using HepaRG (AID 2283500)
Method in brief: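 HepaRG, 48 h dosing, 100 uM top, half-log x8, 0.5% DMSO vehicle. Readout: GCLM mRNA by TaqMan qRT-PCR, housekeeping-normalized (ACTB/GAPDH/POLR2A). Curves fit bidirectionally vs DMSO baseline.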

[5] = read-out: Glutathione S-transferase M3 (GSTM3), GSTM3 (gene 2947); assay: LTEA_HepaRG_GSTM3: Life Technologies and Expression Analysis (LTEA) Assay for Glutathione S-transferase M3 (GSTM3) using HepaRG (AID 2283501)
Method in brief: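 qRT-PCR read-out of GSTM3 transcript, normalized to three housekeeping genes, from human HepaRG cells after 48 h chemical exposure. Eight-point half-log series, top 100 uM, 0.5% DMSO vehicle; gain or loss fitted relative to DMSO baseline.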

[6] = read-out: Hypoxia-inducible factor 1-alpha (Homo sapiens) (UniProt Q16665); assay: LTEA_HepaRG_HIF1A: Life Technologies and Expression Analysis (LTEA) Assay for Hypoxia-inducible factor 1 (HIF1A) Trancription factor using HepaRG (AID 2283503)
Method in brief: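 Gain- or loss-of-signal HIF1A mRNA changes are fitted against a DMSO baseline. HepaRG cultures receive eight concentrations, highest 100 uM, for 48 h in serum-free induction medium with 0.5% DMSO.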

[7] = read-out: 3-Hydroxy-3-Methylglutaryl-CoA Synthase 2 (HMGCS2), HMGCS2 (gene 3158); assay: LTEA_HepaRG_HMGCS2: Life Technologies and Expression Analysis (LTEA) Assay for 3-Hydroxy-3-Methylglutaryl-CoA Synthase 2 (HMGCS2) using HepaRG (AID 2283504)
Method in brief: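 qRT-PCR read-out of HMGCS2 transcript, normalised to three housekeeping genes, in HepaRG cells after 48 h chemical exposure. Eight-point curves from 100 uM, half-log dilutions, 0.5% DMSO vehicle; gain or loss fitted relative to DMSO baseline.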

HGF (gene 3082) = assay: LTEA_HepaRG_HGF: Life Technologies and Expression Analysis (LTEA) Assay for Hepatocyte Growth Facto (HGF) using HepaRG (AID 2283505)
Method in brief: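 HepaRG, 48 h dosing, 8-pt half-log series from 100 uM in 0.5% DMSO, duplicates. Readout: TaqMan qRT-PCR of HGF mRNA, housekeeping-normalized; bidirectional curve fit vs DMSO baseline.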

[8] = read-out: Insulin Like Growth Factor 1 (IGF1), IGF1 (gene 3479); assay: LTEA_HepaRG_IGF1: Life Technologies and Expression Analysis (LTEA) Assay for Insulin Like Growth Factor 1 (IGF1) using HepaRG (AID 2283506)
Method in brief: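 qRT-PCR readout of IGF1 mRNA, normalized to three housekeeping genes, after 48 h chemical exposure of HepaRG cells. Concentrations: 8-point half-log series, top 100 uM, 0.5% DMSO vehicle. Gain or loss fitted against DMSO baseline.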

[9] = read-out: Intercellular Adhesion Molecule 1 (ICAM1), ICAM1 (gene 3383); assay: LTEA_HepaRG_ICAM1: Life Technologies and Expression Analysis (LTEA) Assay for Intercellular Adhesion Molecule 1 (ICAM1) using HepaRG (AID 2283507)
Method in brief: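 HepaRG, 48 h exposure, 8-pt half-log series from 100 uM, 0.5% DMSO vehicle, duplicates. Readout: TaqMan qRT-PCR mRNA, housekeeping-normalized (ACTB/GAPDH/POLR2A). Bidirectional curve fit vs DMSO baseline.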

[10] = read-out: Insulin-like growth factor-binding protein 1 (IGFBP1), IGFBP1 (gene 3484); assay: LTEA_HepaRG_IGFBP1: Life Technologies and Expression Analysis (LTEA) Assay for Insulin-like growth factor-binding protein 1 (IGFBP1) using HepaRG (AID 2283508)
Method in brief: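 qRT-PCR mRNA read-out (TaqMan, Fluidigm array), normalised to three housekeeping genes; HepaRG cells, 48 h exposure, 8-pt half-log series from 100 uM, 0.5% DMSO vehicle; bidirectional curve fit vs DMSO baseline.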

[11] = read-out: Interleukin 6 (IL6), IL6 (gene 3569); assay: LTEA_HepaRG_IL6: Life Technologies and Expression Analysis (LTEA) Assay for Interleukin 6 (IL6) using HepaRG (AID 2283509)
Method in brief: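 qRT-PCR read-out of IL6 transcript, normalized to three housekeeping genes, after 48 h chemical exposure of HepaRG cells; 8-point half-log series, top 100 uM, 0.5% DMSO vehicle. Bidirectional curve fitting against DMSO baseline.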

[12] = read-out: Interleukin 6 Receptor (IL6R), IL6R (gene 3570); assay: LTEA_HepaRG_IL6R: Life Technologies and Expression Analysis (LTEA) Assay for Interleukin 6 Receptor (IL6R) using HepaRG (AID 2283510);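 for AC50: differentiated human HepaRG liver cells in serum-free induction medium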
Method in brief: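 HepaRG, 48 h exposure, 8-pt half-log series, top 100 uM, 0.5% DMSO vehicle, duplicates. Read-out: TaqMan qRT-PCR of IL6R transcript, housekeeping-gene normalized. Gain or loss fitted relative to DMSO baseline.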

[13] = read-out: Potassium channel subfamily K member 1 (KCNK1), KCNK1 (gene 3775); assay: LTEA_HepaRG_KCNK1: Life Technologies and Expression Analysis (LTEA) Assay for Potassium channel subfamily K member 1 (KCNK1) using HepaRG (AID 2283511)
Method in brief: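 HepaRG, 48 h exposure, 8-pt half-log series top 100 uM, 0.5% DMSO vehicle, duplicates. Readout: KCNK1 transcript by qRT-PCR (Fluidigm array), housekeeping-normalized; bidirectional curve fit relative to DMSO baseline.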

[14] = read-out: Keratin 19 (KRT19), KRT19 (gene 3880); assay: LTEA_HepaRG_KRT19: Life Technologies and Expression Analysis (LTEA) Assay for Keratin 19 (KRT19) using HepaRG (AID 2283512)
Method in brief: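 HepaRG, 48 h chemical exposure, 8-pt half-log CRC from 100 uM, 0.5% DMSO vehicle, duplicates. Readout: TaqMan qRT-PCR of KRT19 mRNA, housekeeping-normalized (ACTB/GAPDH/POLR2A). Bidirectional fit vs DMSO baseline.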

[15] = read-out: JUN Transcription Factor, JUN (gene 3725); assay: LTEA_HepaRG_JUN: Life Technologies and Expression Analysis (LTEA) Assay for JUN Transcription Factor using HepaRG (AID 2283513)
Method in brief: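 HepaRG, 48 h exposure, 8-pt half-log series top 100 uM, 0.5% DMSO, duplicate. JUN mRNA by qRT-PCR (Fluidigm), housekeeping-normalized (ACTB/GAPDH/POLR2A); bidirectional curve fit vs DMSO baseline.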

[16] = read-out: Lipase C (LIPC), LIPC (gene 3990); assay: LTEA_HepaRG_LIPC: Life Technologies and Expression Analysis (LTEA) Assay for Lipase C (LIPC) using HepaRG (AID 2283514)
Method in brief: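 HepaRG, 48 h exposure, 8-pt half-log series from 100 uM in 0.5% DMSO, duplicates. Readout: LIPC mRNA by Fluidigm qRT-PCR, housekeeping-normalized (ACTB/GAPDH/POLR2A). Gain or loss fitted bidirectionally against DMSO baseline.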

[17] = read-out: Lipoprotein lipase (LPL), LPL (gene 4023); assay: LTEA_HepaRG_LPL: Life Technologies and Expression Analysis (LTEA) Assay for Lipoprotein lipase (LPL) using HepaRG (AID 2283515)
Method in brief: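 HepaRG, 48 h exposure, 8-pt half-log dilutions from 100 uM, 0.5% DMSO vehicle, duplicates; qRT-PCR (Fluidigm array) of LPL mRNA vs housekeeping genes; bidirectional curve fit relative to DMSO baseline.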

[18] = read-out: MicroRNA 122 (MIR122), gene 406906; assay: LTEA_HepaRG_MIR122: Life Technologies and Expression Analysis (LTEA) Assay for MicroRNA 122 (MIR122) using HepaRG (AID 2283516); note: the transcript read is the microRNA miR-122
Method in brief: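 qRT-PCR read-out (TaqMan, Fluidigm array), normalized to three housekeeping genes; HepaRG cells dosed 48 h at 8 concentrations up to 100 uM in 0.5% DMSO, duplicate; gain or loss fitted against DMSO baseline.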

[19] = read-out: Heat shock 70 kDa protein 1 (HSPA1A), gene 3303; assay: LTEA_HepaRG_HSPA1A: Life Technologies and Expression Analysis (LTEA) Assay for Heat shock 70 kDa protein 1 (HSPA1A) using HepaRG (AID 2283502)
Method in brief: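 HepaRG, 48 h exposure, 8-pt half-log CRC from 100 uM in 0.5% DMSO, duplicates. Readout: TaqMan qRT-PCR of HSPA1A mRNA, housekeeping-normalized (ACTB/GAPDH/POLR2A). Bidirectional fit vs 0.5% DMSO baseline.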

Measured: AC50

Hypoxia-inducible factor 1-alpha (Homo sapiens), sequence (Q16665 whole entry, looked up): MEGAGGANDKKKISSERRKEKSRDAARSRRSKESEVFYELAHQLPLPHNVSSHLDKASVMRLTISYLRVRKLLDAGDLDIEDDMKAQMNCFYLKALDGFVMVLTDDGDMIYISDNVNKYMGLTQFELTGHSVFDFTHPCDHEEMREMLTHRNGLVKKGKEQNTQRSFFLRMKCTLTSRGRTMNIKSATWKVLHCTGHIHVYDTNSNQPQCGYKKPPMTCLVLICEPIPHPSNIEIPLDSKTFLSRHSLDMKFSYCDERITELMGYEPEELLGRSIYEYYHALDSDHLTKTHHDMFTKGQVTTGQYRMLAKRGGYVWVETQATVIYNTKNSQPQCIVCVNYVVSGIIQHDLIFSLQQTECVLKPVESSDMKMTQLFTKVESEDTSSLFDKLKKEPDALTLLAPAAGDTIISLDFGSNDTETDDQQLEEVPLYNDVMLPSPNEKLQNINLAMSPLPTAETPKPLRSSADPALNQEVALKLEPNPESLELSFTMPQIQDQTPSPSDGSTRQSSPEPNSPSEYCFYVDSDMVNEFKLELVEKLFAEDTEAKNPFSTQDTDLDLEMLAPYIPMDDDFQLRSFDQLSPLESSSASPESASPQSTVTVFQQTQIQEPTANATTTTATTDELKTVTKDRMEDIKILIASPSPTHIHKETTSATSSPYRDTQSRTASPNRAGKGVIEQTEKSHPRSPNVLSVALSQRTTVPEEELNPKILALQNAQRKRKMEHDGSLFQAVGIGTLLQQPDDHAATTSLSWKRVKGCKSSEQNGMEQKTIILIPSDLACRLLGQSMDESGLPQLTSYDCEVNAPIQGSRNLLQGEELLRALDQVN

C[C@](N)(Cc1ccc(O)c(O)c1)C(=O)O
not listed: [19]
inactive: all other assays above

Cc1c(-c2cccnc2)c2ccccc2n1CCCCC(=O)O
inactive: all assays above

CCN(C(=O)c1cc(C)cc(OC[C@H](C)Nc2ccncc2)c1)C(C)C
active: [3] 33.8 µM | [7] 33.8 µM | HGF (gene 3082) 33.8 µM | [8] 33.8 µM | [11] 33.8 µM | [14] 19.3 µM | [16] 33.8 µM | [17] 33.8 µM | [18] 33.8 µM
not listed: [6]
inactive: all other assays above

COc1ccc(-n2nc(C(F)F)cc2-c2ccc(S(C)=O)cc2)cc1 (stereo not given)
active: [19] 43.5 µM | [17] 31.1 µM
not listed: [6]
inactive: all other assays above

CNS(=O)(=O)c1cc(C(=O)N2CCC(CCN3C4CCC3CC(n3c(C)nc5ccccc53)C4)(c3cccc(F)c3)CC2)c(Cl)cc1F (stereo not given)
active: [1] 31.8 µM | [3] 30.8 µM | [7] 23.5 µM | [8] 16.3 µM | [9] 26.4 µM | [10] 30.5 µM | [14] 18.3 µM | [16] 30.1 µM | [17] 18.2 µM | [18] 18.8 µM
inactive: [2] | [4] | [5] | [19] | HGF (gene 3082) | [11] | [12] | [13] | [15]

CC/C(=C\C(=N/O)C(N)=O)C(C)[N+](=O)[O-] (stereo not given)
inactive: all assays above

CCCCCCCCCCCCCCCO
not listed: [6]
inactive: all other assays above

COc1ccc2sc(C(=O)Nc3nnn[nH]3)c(OC(C)C)c2c1
active: [1] 50 µM | [3] 80.8 µM | [5] 76.2 µM | [19] 9.47 µM | [6] 72 µM | [7] 86.5 µM | [10] 23.6 µM | [13] 28.1 µM | [17] 12.7 µM | [18] 80.2 µM
inactive: [2] | [4] | HGF (gene 3082) | [8] | [9] | [11] | [12] | [14] | [15] | [16]

CC(=O)OCCC(C)C
not listed: [19]
inactive: all other assays above

O=C(O)CC(O)C(=O)O (stereo not given)
not listed: [6]
inactive: all other assays above

COCCOc1cc2cc(C(=O)NC3CCN(C(C)C)CC3)n(CC(=O)Nc3ccc(Cl)cn3)c2cn1
active: [1] 45 µM | [3] 45 µM | [5] 45 µM | [6] 72.9 µM | [7] 47.2 µM | [8] 13.8 µM | [10] 45 µM | [12] 10.6 µM | [14] 7.89 µM | [16] 45 µM | [17] 8.93 µM | [18] 45 µM
inactive: [2] | [4] | HGF (gene 3082) | [9] | [11] | [13] | [15]

C=CC(=C)CCC=C(C)C
not listed: [6]
inactive: all other assays above

CCCCCCc1ccc(O)cc1O
not listed: [6]
inactive: all other assays above
